Results as given in the supplement of paper PMC6411743.
± gives the standard deviation of the averaged measurements. Targets with the largest changes are over-represented here; the source holds about 6,500 in all.

Key:
Experiment in all cases: NP40-soluble protein abundance relative to vehicle (solubility fold change) (ratio); higher = more soluble protein in presence of ATP
ALG5 = molecular target: T1, ALG5 (UniProt Q9Y673)
T1 sequence (whole entry): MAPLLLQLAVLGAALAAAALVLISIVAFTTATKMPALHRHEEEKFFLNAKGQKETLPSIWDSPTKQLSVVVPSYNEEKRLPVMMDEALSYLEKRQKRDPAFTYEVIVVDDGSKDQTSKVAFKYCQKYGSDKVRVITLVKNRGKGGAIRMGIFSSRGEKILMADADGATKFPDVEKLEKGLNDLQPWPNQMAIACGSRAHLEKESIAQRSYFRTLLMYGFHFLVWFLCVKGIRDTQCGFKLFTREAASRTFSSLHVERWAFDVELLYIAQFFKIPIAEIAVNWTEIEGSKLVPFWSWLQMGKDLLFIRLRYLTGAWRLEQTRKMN
In short: (§1)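 Values are fold changes against the detergent-processed vehicle, based on vsn-normalised intensities. Jurkat crude lysate was treated at eight concentrations from 0.1 to 10 mM (10 min at room temperature, then 3 min at 37 °C), solubilised with 0.8% NP40 and benzonase, ultracentrifuged and analysed by TMT-labelled LC-MS/MS over three independent experiments.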

DDX52 = molecular target: T2, DDX52 (UniProt Q9Y2R4)
T2 sequence (whole entry): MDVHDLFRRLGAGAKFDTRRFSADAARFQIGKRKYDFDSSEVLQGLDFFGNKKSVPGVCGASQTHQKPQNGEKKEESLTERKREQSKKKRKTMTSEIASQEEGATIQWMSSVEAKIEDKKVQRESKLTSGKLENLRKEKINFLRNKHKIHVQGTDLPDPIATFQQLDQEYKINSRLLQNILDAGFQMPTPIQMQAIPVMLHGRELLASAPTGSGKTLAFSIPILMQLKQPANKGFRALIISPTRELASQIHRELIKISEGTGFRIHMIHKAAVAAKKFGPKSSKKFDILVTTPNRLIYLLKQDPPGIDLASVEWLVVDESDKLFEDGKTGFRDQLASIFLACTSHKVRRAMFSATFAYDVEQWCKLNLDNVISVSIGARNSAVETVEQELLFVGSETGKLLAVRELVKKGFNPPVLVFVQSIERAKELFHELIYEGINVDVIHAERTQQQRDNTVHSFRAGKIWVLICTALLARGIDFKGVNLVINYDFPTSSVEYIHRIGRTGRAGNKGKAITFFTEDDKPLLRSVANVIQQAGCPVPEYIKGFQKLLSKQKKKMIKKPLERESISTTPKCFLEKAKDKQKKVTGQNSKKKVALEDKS
In short: as §1

FHOD1 = molecular target: T3, FHOD1 (UniProt Q9Y613)
T3 sequence (whole entry): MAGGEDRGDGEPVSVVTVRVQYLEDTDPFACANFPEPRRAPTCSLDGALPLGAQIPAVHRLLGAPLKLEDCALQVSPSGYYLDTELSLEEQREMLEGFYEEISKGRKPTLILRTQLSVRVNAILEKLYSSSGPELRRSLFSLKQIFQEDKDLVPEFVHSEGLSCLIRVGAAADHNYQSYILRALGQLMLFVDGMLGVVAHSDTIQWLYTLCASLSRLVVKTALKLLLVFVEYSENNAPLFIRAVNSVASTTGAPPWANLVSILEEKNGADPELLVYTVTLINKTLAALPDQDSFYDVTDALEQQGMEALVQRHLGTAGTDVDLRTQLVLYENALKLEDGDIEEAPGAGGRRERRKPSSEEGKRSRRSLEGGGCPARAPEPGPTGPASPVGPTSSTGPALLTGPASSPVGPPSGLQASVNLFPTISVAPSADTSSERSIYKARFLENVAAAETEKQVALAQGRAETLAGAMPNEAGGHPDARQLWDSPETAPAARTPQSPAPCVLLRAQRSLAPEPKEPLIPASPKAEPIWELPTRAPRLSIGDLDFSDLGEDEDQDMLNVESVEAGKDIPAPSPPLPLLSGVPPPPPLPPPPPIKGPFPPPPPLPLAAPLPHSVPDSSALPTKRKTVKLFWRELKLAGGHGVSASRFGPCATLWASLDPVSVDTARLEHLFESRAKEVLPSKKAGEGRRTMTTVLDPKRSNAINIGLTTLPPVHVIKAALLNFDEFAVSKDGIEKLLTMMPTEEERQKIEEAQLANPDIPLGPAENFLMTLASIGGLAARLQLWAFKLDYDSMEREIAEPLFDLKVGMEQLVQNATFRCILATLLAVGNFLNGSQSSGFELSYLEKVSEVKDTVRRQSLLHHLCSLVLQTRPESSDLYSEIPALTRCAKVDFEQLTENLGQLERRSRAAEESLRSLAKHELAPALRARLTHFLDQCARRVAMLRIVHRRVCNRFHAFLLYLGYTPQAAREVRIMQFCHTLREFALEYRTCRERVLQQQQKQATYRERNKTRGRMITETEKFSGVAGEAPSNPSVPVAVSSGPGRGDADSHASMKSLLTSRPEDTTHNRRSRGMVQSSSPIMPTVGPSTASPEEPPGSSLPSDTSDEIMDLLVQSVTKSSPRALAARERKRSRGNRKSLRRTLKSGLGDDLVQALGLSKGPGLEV
In short: as §1

UniProt Q9Y6I3|Q9Y6I3-3 = molecular target: T4, UniProt Q9Y6I3|Q9Y6I3-3
T4 sequence (whole entry): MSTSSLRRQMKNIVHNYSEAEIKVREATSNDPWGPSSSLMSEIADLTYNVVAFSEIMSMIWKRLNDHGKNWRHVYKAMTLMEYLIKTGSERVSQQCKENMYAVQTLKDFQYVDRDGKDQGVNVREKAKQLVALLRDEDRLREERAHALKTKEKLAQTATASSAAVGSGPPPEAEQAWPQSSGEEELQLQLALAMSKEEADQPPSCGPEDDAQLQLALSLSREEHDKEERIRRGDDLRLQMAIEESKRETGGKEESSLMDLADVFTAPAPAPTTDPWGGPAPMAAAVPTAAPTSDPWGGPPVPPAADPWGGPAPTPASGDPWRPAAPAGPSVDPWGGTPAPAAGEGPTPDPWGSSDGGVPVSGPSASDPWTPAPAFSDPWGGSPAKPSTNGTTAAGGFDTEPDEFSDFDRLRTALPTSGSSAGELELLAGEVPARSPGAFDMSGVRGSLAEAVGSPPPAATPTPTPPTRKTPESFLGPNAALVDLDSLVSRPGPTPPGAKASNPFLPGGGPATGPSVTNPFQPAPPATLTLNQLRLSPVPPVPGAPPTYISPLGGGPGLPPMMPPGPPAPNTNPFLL
In short: as §1

[1] = molecular target: T5, UniProt Q9Y6M7-13|Q9Y6M7-6|Q9Y6M7-9|Q9Y6M7-5|A0A0A0MST8
T5 sequence (whole entry): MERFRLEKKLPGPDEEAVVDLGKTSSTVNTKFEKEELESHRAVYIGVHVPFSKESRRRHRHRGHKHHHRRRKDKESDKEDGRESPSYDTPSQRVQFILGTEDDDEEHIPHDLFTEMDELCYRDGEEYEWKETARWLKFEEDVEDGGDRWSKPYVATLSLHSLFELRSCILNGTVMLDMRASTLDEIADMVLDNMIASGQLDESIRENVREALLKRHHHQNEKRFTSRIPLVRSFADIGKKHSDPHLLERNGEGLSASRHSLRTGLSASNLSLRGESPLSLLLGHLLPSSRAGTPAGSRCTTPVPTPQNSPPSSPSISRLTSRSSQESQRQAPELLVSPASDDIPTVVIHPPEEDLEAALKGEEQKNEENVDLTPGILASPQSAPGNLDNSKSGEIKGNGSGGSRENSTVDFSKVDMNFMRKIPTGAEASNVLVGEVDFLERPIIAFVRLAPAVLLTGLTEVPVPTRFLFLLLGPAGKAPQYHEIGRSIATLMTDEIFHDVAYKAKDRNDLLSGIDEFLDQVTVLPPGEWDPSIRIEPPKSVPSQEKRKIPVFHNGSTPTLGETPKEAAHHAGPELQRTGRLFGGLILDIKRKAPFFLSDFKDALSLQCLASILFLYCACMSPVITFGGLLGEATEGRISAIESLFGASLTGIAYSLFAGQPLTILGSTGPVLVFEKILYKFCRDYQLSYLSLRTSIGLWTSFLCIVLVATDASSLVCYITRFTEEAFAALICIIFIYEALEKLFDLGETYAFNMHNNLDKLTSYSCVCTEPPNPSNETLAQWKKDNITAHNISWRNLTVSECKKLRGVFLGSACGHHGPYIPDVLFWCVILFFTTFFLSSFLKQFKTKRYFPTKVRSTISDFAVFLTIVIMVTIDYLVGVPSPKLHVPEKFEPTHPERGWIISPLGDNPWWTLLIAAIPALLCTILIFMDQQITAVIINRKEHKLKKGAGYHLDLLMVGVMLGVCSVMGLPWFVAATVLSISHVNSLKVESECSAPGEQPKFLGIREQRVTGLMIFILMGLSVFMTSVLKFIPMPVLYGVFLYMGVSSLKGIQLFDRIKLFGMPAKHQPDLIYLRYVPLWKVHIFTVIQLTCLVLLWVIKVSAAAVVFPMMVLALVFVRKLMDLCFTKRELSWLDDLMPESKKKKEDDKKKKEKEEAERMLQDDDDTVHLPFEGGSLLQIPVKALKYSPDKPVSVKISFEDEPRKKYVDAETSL
In short: as §1

Nc1ncnc2c1ncn2[C@@H]1O[C@H](COP(=O)(O)OP(=O)(O)OP(=O)(O)O)[C@@H](O)[C@H]1O [adenosine triphosphate]
NP40-soluble protein abundance (ALG5; concentration: 1mM): 1.03 ± 0.089
NP40-soluble protein abundance (ALG5; concentration: 2mM): 1.02 ± 0.074
NP40-soluble protein abundance (ALG5; concentration: 4mM): 1.03 ± 0.088
NP40-soluble protein abundance (ALG5; concentration: 6mM): 0.97 ± 0.13
NP40-soluble protein abundance (ALG5; concentration: 8mM): 1.03 ± 0.1
NP40-soluble protein abundance (ALG5; concentration: 10mM): 1.02 ± 0.058
NP40-soluble protein abundance (DDX52; concentration: 1mM): 1.11 ± 0.11
NP40-soluble protein abundance (DDX52; concentration: 2mM): 1.16 ± 0.17
NP40-soluble protein abundance (DDX52; concentration: 4mM): 1.31 ± 0.27
NP40-soluble protein abundance (DDX52; concentration: 6mM): 1.41 ± 0.23
NP40-soluble protein abundance (DDX52; concentration: 8mM): 1.51 ± 0.37
NP40-soluble protein abundance (DDX52; concentration: 10mM): 1.71 ± 0.49
NP40-soluble protein abundance (FHOD1; concentration: 1mM): 0.963 ± 0.062
NP40-soluble protein abundance (FHOD1; concentration: 2mM): 1.01 ± 0.085
NP40-soluble protein abundance (FHOD1; concentration: 4mM): 1.02 ± 0.058
NP40-soluble protein abundance (FHOD1; concentration: 6mM): 1.01 ± 0.078
NP40-soluble protein abundance (FHOD1; concentration: 8mM): 0.952 ± 0.068
NP40-soluble protein abundance (FHOD1; concentration: 10mM): 0.96 ± 0.055
NP40-soluble protein abundance (UniProt Q9Y6I3|Q9Y6I3-3; concentration: 1mM): 0.932 ± 0.045
NP40-soluble protein abundance (UniProt Q9Y6I3|Q9Y6I3-3; concentration: 2mM): 0.915 ± 0.018
NP40-soluble protein abundance (UniProt Q9Y6I3|Q9Y6I3-3; concentration: 4mM): 0.915 ± 0.023
NP40-soluble protein abundance (UniProt Q9Y6I3|Q9Y6I3-3; concentration: 6mM): 0.927 ± 0.037
NP40-soluble protein abundance (UniProt Q9Y6I3|Q9Y6I3-3; concentration: 8mM): 0.907 ± 0.029
NP40-soluble protein abundance (UniProt Q9Y6I3|Q9Y6I3-3; concentration: 10mM): 0.894 ± 0.014
NP40-soluble protein abundance ([1]; concentration: 1mM): 1.05 ± 0.022
NP40-soluble protein abundance ([1]; concentration: 2mM): 1.03 ± 0.026
NP40-soluble protein abundance ([1]; concentration: 4mM): 1.05 ± 0.036
NP40-soluble protein abundance ([1]; concentration: 6mM): 1.04 ± 0.032
NP40-soluble protein abundance ([1]; concentration: 8mM): 1.06 ± 0.024
NP40-soluble protein abundance ([1]; concentration: 10mM): 1.02 ± 0.034
